Measurements published in the supplement of paper PMC13172266.
Where a name gives a salt, the structure may show the parent alone.

Legend:
Test in all cases: cell proliferation relative to vehicle (% of vehicle); higher = less growth inhibition
Conditions in all cases: 72 h
[1] = test system: U2932 TK216-resistant clone 2
Procedure, shortened: (§1)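 A library of 348 targeted inhibitors was screened against the ABC-DLBCL cell line U2932, using parental cells and two clones made resistant to an ETS-targeting agent through repeated exposure over almost a year. The cells were cultured at 37°C and 5% CO2 in medium containing 10% FBS and treated at 500 nM or 50 nM for 72 h, after which MTT was added for 4 h, stopped with 25% SDS, and absorbance was read on a Cytation 3. Proliferation is given as the percentage of proliferating cells relative to the vehicle, DMSO.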

[2] = test system: U2932 TK216-resistant clone 3
Procedure, shortened: as §1

[3] = test system: U2932 parental
Procedure, shortened: as §1

| Compound | cell proliferation ([1]; 50 nM) | cell proliferation ([1]; 500 nM) | cell proliferation ([2]; 50 nM) | cell proliferation ([2]; 500 nM) | cell proliferation ([3]; 50 nM) | cell proliferation ([3]; 500 nM) |
| --- | --- | --- | --- | --- | --- | --- |
| CN[C@@H](C)C(=O)N[C@H]1CN(C(=O)CC(C)C)CC[C@H]2CC[C@@H](C(=O)NC(c3ccccc3)c3ccccc3)N2C1=O | 106 | 111 | 94.6 | 105 | 94 | 103 |
| C[C@]12C=CC(=O)C=C1CC[C@@H]1[C@@H]2C(=O)C[C@@]2(C)[C@H]1CC[C@]2(O)C(=O)CO [Prednisone] | 95.3 | 94.8 | 105 | 102 | 97.3 | 100 |
| NC1(c2ccc(-c3nc4ccn5c(=O)[nH]nc5c4cc3-c3ccccc3)cc2)CCC1 | 101 | 70.1 | 97.5 | 74.9 | 96.8 | 68.4 |
| c1ccc(Cn2c(-c3ccc(OC[C@H](C4CCNCC4)n4c(-c5ccccc5)nc5ccccc54)cc3)nc3ccccc32)cc1 [Deltarasin] | 102 | 88 | 98.8 | 83.6 | 103 | 91.4 |
| Nc1cccc2c1CN(C1CCC(=O)NC1=O)C2=O (stereo not drawn) [Lenalidomide (CC-5013)] | 107 | 98 | 102 | 96 | 98 | 99.7 |
| C[C@@H](O[C@H]1OCCN(Cc2n[nH]c(=O)[nH]2)[C@H]1c1ccc(F)cc1)c1cc(C(F)(F)F)cc(C(F)(F)F)c1 [Aprepitant] | 109 | 106 | 101 | 97.4 | 108 | 98.5 |
| CN1CCN(CCOc2cc(OC3CCOCC3)c3c(Nc4c(Cl)ccc5c4OCO5)ncnc3c2)CC1 [Saracatinib (AZD0530)] | 103 | 97.1 | 99.6 | 101 | 94.1 | 98.9 |
| CC[C@@](C)(Nc1ccnc(-c2c[nH]c3ncccc23)n1)C(=O)NCC(F)(F)F [Decernotinib (VX-509)] | 103 | 92.4 | 97.4 | 105 | 98.2 | 98.6 |
| COc1cc2c(c(OC)c1OC)-c1c(cc3c(c1OC)OCO3)CC(C)C(C)C2 (stereo not drawn) [Schisandrin B (Sch B)] | 99.1 | 104 | 108 | 97.6 | 97.2 | 95.9 |
| CO[C@@]12[C@H](COC(N)=O)C3=C(C(=O)C(C)=C(N)C3=O)N1C[C@@H]1N[C@@H]12 [Mitomycin C] | 94.8 | 13.8 | 96.6 | 26.4 | 91.3 | 35.8 |
| NC(=O)c1ccc(N(C(N)=O)c2c(F)cccc2F)nc1-c1ccc(F)cc1F | 106 | 100 | 108 | 99.3 | 99.3 | 98.7 |
| O=c1oc2c(O)c(O)cc3c(=O)oc4c(O)c(O)cc1c4c23 [Ellagic acid] | 99 | 110 | 106 | 107 | 101 | 100 |
| CCCCCCCCCCCCCCCCCCOP(=O)([O-])OC1CC[N+](C)(C)CC1 [Perifosine (KRX-0401)] | 98.7 | 93.4 | 113 | 110 | 96.7 | 102 |
| COc1ccc(-c2ccc3c(N4CCOCC4)nc(N4C[C@@H](C)O[C@@H](C)C4)nc3n2)cc1CO | 95.3 | 46.8 | 98.9 | 49.3 | 91.4 | 57.7 |
| Cc1[nH]nc2ccc(-c3cncc(OC[C@@H](N)Cc4ccccc4)c3)cc12 | 95.6 | 41.7 | 99.4 | 40.6 | 93.5 | 31.7 |
| Oc1c2ccccc2c2c3c(cccc13)N=N2 | 101 | 113 | 105 | 104 | 103 | 101 |
| C#Cc1cccc(Nc2ncnc3cc(OC)c(OCCCCCCC(=O)NO)cc23)c1 | 93.7 | 43.4 | 96.3 | 52.5 | 89.5 | 43.9 |
| CCCNC(=O)c1cn2ncnc(Nc3cc(C(=O)NC4CC4)ccc3C)c2c1C | 104 | 98.2 | 105 | 103 | 103 | 98.7 |
| COCCOc1ccc2c(c1)ncn2-c1ccc2cccc(N3CCC(N)CC3)c2n1 | 107 | 106 | 103 | 94 | 99.8 | 90.4 |
| CNC(=O)c1cc(Oc2ccc(NC(=O)Nc3ccc(Cl)c(C(F)(F)F)c3)cc2)ccn1 [Sorafenib] | 114 | 107 | 105 | 122 | 101 | 112 |
| COc1cc(Nc2ncc(F)c(Nc3ccc4c(n3)NC(=O)C(C)(C)O4)n2)cc(OC)c1OC [R406 (free base)] | 98 | 87.2 | 103 | 98.3 | 94.8 | 92.8 |
| CCCCCCCCc1ccc(CCC(N)(CO)CO)cc1 [Fingolimod (FTY720) HCl] | 99.3 | 102 | 99.6 | 96.1 | 98.3 | 94.8 |
| COCC[n+]1c2c(n(Cc3cnccn3)c1C)C(=O)c1ccccc1C2=O [YM155 (Sepantronium Bromide)] | -0.426 | -1.48 | -1.12 | -4.35 | 0.598 | -3.81 |
| Nc1nc(Nc2ccc(S(N)(=O)=O)cc2)nn1C(=O)c1c(F)cccc1F | 103 | 85.3 | 102 | 78.1 | 98.8 | 87.7 |

| Compound | cell proliferation ([1]; 50 nM) | cell proliferation ([1]; 500 nM) | cell proliferation ([2]; 50 nM) | cell proliferation ([2]; 500 nM) | cell proliferation ([3]; 50 nM) | cell proliferation ([3]; 500 nM) |
| --- | --- | --- | --- | --- | --- | --- |
| CC(C)(C(=O)NCC(F)(F)C(F)(F)F)C(=O)N[C@@H]1C(=O)Nc2ccccc2-c2ccccc21 | 105 | 109 | 105 | 100 | 98.7 | 86.5 |
| CO[C@H]1C[C@@H]2CC[C@@H](C)[C@@](O)(O2)C(=O)C(=O)N2CCCC[C@H]2C(=O)O[C@H]([C@H](C)C[C@@H]2CC[C@@H](OCCO)[C@H](OC)C2)CC(=O)[C@H](C)/C=C(\C)[C@@H](O)[C@@H](OC)C(=O)[C@H](C)C[C@H](C)/C=C/C=C/C=C/1C [Everolimus (RAD001)] | 65.8 | 65.5 | 64.2 | 66.5 | 55.5 | 59.1 |
| Cc1cnc(-c2ccccc2C(C)C)nc1NCc1ccc(-n2ccnn2)cc1 | 108 | 97.8 | 105 | 108 | 101 | 98.5 |
| Cc1nc(Nc2ncc(C(=O)Nc3c(C)cccc3Cl)s2)cc(N2CCN(CCO)CC2)n1 [Dasatinib] | 74.2 | 63.7 | 66.1 | 52.4 | 75 | 60.9 |
| COc1ccc(C2=N[C@H](c3ccc(Cl)cc3)[C@H](c3ccc(Cl)cc3)N2C(=O)N2CCNC(=O)C2)c(OC(C)C)c1 [Nutlin-3b] | 105 | 96.6 | 100 | 107 | 102 | 99.6 |
| C/C(=C\C(=O)Nc1ccccc1C(=O)O)c1ccc2ccccc2c1 | 82.5 | 98.2 | 109 | 100 | 97.4 | 102 |
| O=C1c2c(O)ccc(O)c2C(=O)c2c(NCCNCCO)ccc(NCCNCCO)c21 [Mitoxantrone] | 12 | 5.19 | 16 | 15 | 18.8 | 8.11 |
| Cn1cc(/C=C2\C(=O)Nc3cccnc32)c2ccccc21 | 102 | 105 | 106 | 105 | 97.2 | 90 |
| CCO[C@@H]1OC(=O)C[C@@H]1NC(=O)[C@@H]1CCCN1C(=O)[C@@H](NC(=O)c1ccc(N)c(Cl)c1)C(C)(C)C | 105 | 105 | 101 | 102 | 95.4 | 98.2 |
| O=S(=O)(O)CCS [Mesna] | 110 | 116 | 101 | 103 | 95.4 | 103 |
| O=C(Nc1c[nH]nc1-c1nc2ccc(CN3CCOCC3)cc2[nH]1)NC1CC1 | 90.5 | 67.5 | 75.8 | 60.1 | 69.3 | 54.2 |
| O=C(c1cc(Cc2n[nH]c(=O)c3ccccc23)ccc1F)N1CCN(C(=O)C2CC2)CC1 | 103 | 99.3 | 103 | 103 | 99.6 | 94.9 |
| O=C(O)c1ccc(O)c2ncccc12 | 104 | 107 | 101 | 99.2 | 106 | 105 |
| Nc1ccn([C@@H]2O[C@H](CO)[C@@H](O)C2(F)F)c(=O)n1 [Gemcitabine] | 15.3 | 14.9 | 20.1 | 19.1 | 12.5 | 14.6 |
| C[C@]1(c2nc3c(C(N)=O)cccc3[nH]2)CCCN1 [Veliparib (ABT-888)] | 90.3 | 91.5 | 98.8 | 80.8 | 87 | 96.6 |
| CC1(C)CC[C@]2(NC(=O)C(C)(F)F)CC[C@]3(C)[C@H](C(=O)C=C4[C@@]5(C)C=C(C#N)C(=O)C(C)(C)[C@@H]5CC[C@]43C)[C@@H]2C1 [Omaveloxolone (RTA-408)] | 95.5 | 10 | 103 | 23.8 | 93.8 | 14.7 |
| COc1cc(Nc2nc3ccccc3nc2NS(=O)(=O)c2ccc(NC(=O)c3ccc(C)c(OC)c3)cc2)cc(OC)c1 | 98.5 | 106 | 104 | 103 | 105 | 104 |
| CCCc1ccc(OCC(=O)N(Cc2nc(-c3cccnc3)no2)C(C)C)cc1 | 107 | 102 | 103 | 101 | 85.2 | 97.7 |
| C[C@]12CC[C@@H]3c4ccc(O)cc4C[C@@H](CCCCCCCCC[S+]([O-])CCCC(F)(F)C(F)(F)F)[C@H]3[C@@H]1CC[C@@H]2O (stereo partly drawn) [Fulvestrant] | 98.2 | 101 | 103 | 104 | 98.8 | 93.9 |
| COc1cc2ncnc(Nc3ccc(O)c(Br)c3)c2cc1OC | 106 | 111 | 96.2 | 105 | 98.3 | 101 |
| Cc1ccc(F)c(NC(=O)Nc2ccc(-c3cccc4[nH]nc(N)c34)cc2)c1 [Linifanib (ABT-869)] | 99.8 | 93.1 | 99 | 95.7 | 90.6 | 107 |
| O=C(O)C(Cc1c[nH]c2ccccc12)N1C(=O)c2ccccc2C1=O (stereo not drawn) | 97.2 | 102 | 99.2 | 98 | 100 | 96.1 |
| Nc1cc(C(F)(F)F)c(-c2cc(N3CCOCC3)nc(N3CCOCC3)n2)cn1 [BKM120 (NVP-BKM120, Buparlisib)] | 112 | 77.9 | 96.2 | 72.4 | 97.7 | 78.5 |
| O=C(Nc1cccc(Nc2ncc(Br)c(NCCc3cnc[nH]3)n2)c1)N1CCCC1 | 95.7 | 87 | 103 | 77 | 99.6 | 68.1 |
